Reference: ChEMBL document CHEMBL3988442, “University of Dundee, Small-Polar-MMV Screening Library” (2021)
For some of these results: Potency and affinity values are given separately.

Key:
Parameters in all cases: scale not given: direction of the effect not stated beside the values
[1] = target: Protein translocase subunit SecA (Escherichia coli (strain K12)) (UniProt P10408); test: Assay to Identify E. coli SecA ATPase Inhibitors; format: functional; settings: 30 µM
[2] = target: T1, Ubiquitin-activating enzyme e1, putative (Leishmania donovani (strain BPK282A1)) (UniProt E9BSI1); test: Leishmania donovani Ubiquitin Activating Enzyme (LdE1); format: functional; settings: 30 µM
T1 sequence (whole entry): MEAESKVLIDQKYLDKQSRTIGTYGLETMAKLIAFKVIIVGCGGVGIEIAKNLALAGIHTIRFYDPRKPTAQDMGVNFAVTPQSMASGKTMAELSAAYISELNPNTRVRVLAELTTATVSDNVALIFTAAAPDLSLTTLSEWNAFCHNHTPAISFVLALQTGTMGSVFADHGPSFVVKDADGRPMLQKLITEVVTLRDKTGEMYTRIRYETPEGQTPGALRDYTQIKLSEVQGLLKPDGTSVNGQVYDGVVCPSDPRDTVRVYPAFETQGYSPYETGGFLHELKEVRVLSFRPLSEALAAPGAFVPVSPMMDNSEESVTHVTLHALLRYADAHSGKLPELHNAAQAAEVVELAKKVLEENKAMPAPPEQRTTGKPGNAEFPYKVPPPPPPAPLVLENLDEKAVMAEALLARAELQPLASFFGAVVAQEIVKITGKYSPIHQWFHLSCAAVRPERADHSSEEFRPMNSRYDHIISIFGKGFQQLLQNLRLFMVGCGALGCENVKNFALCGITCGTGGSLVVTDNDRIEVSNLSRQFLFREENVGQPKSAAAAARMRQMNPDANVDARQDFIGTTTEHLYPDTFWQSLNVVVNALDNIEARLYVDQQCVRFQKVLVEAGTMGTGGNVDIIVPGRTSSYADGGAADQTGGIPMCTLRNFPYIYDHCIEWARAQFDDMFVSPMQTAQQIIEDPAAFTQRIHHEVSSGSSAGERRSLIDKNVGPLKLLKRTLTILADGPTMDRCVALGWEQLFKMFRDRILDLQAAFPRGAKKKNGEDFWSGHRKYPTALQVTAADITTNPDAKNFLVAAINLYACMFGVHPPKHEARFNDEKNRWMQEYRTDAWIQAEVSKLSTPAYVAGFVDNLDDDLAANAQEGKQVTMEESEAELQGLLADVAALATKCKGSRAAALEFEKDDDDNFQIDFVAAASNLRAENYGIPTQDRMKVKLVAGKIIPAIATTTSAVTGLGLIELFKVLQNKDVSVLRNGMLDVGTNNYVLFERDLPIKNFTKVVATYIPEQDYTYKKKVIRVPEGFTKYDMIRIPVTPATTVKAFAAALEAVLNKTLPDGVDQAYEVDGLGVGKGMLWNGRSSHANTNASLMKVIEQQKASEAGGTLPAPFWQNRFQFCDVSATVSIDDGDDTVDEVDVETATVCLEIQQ

[3] = target: AMP-activated protein kinase, AMPK (Homo sapiens) (UniProt P54646+O43741+P54619+Q9UGJ0+Q9Y478+Q13131+Q9UGI9); test: AMP-dependent Kinase enzyme assay. An in vitro enzyme assay that detects ADP turnover that is directly proportional to AMPK activity. This uses naive AMPK that is activated during the assay with MK-8722; format: functional; settings: 30 µM
[4] = target: Sialic acid-binding Ig-like lectin 9 (Homo sapiens) (UniProt Q9Y336); test: Hs-Siglec9 ALPHAscreen SOP 20170721; settings: 10 µM
Trypanosoma cruzi = test: Trypanosoma cruzi phosphomannomutase and mannose-1-phosphate guanylyltransferase assay; format: functional; settings: 10 µM
[5] = target: T2, Arginase-2, mitochondrial (Homo sapiens) (UniProt P78540); test: in vitro enzyme assay to detect the production of urea directly proportional to the activity of Arginase II; format: functional; settings: 33.3 µM; note: in the data most compounds retested in dose-response had high values
T2 sequence (whole entry): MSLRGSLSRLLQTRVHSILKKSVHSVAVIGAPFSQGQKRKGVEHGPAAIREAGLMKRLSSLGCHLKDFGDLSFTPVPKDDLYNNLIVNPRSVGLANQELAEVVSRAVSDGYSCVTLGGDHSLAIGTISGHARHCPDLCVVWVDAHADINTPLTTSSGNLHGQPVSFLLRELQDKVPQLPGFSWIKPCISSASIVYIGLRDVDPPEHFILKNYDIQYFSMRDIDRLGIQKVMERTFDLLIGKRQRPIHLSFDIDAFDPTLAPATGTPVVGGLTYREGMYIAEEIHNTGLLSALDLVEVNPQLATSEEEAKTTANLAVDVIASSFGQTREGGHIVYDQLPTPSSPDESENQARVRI

[6] = target: T3, Proteasome subunit beta (Trypanosoma cruzi) (UniProt O96673); test: Trypanosoma cruzi proteasome chymotrypsin-like activity (TcProtChymo) assay.; note: in the data most compounds retested in dose-response had high values; format: functional; settings: 9.37 µM
T3 sequence (whole entry): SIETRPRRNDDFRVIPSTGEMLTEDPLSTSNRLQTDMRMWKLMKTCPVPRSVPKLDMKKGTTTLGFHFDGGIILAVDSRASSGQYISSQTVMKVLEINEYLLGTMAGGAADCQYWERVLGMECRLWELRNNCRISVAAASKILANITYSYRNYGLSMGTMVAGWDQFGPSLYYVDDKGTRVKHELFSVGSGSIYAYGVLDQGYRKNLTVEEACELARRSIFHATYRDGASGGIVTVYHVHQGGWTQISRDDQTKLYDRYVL

Homo sapiens = species on record: Homo sapiens; test: To identify inhibition of the IFN signalling (Jak-Stat) pathway via expression of an eGFP reporter gene under the control of an IFN-stimulated response element (ISRE) containing MxA promoter.; format: functional; settings: 30 µM
[7] = target: T4, Tyrosyl-tRNA synthetase, putative (Trypanosoma cruzi (strain CL Brener)) (UniProt Q4DSP6); test: Trypanosoma cruzi tyrosyl tRNA synthetase (TcYRS) _High Tyrosine SOP; format: functional; settings: 30 µM; note: in the data most compounds retested in dose-response had high values
T4 sequence (whole entry): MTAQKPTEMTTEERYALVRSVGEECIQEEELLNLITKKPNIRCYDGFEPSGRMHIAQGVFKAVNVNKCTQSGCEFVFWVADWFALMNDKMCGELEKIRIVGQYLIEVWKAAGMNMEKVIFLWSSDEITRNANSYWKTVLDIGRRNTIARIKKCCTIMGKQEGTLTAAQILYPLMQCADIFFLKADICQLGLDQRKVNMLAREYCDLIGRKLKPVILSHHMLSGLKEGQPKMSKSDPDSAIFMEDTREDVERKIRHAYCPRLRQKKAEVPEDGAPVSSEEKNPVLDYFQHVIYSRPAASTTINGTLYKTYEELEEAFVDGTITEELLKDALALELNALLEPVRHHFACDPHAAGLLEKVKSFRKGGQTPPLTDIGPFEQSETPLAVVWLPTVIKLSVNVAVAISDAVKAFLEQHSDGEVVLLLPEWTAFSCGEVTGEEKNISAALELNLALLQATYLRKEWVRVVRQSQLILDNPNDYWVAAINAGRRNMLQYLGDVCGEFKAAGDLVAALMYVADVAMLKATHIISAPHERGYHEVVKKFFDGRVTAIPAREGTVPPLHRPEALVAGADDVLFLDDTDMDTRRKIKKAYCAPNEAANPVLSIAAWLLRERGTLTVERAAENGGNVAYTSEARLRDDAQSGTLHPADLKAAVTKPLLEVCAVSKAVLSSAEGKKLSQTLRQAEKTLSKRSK

[8] = target: T4, Tyrosyl-tRNA synthetase, putative (Trypanosoma cruzi (strain CL Brener)); test: Trypanosoma cruzi tyrosyl tRNA synthetase (TcYRS) SOP; format: functional; settings: 30 µM
[9] = target: Chromo domain-containing protein 1 (Saccharomyces cerevisiae (strain ATCC 204508 / S288c) (Baker's yeast)) (UniProt P32657); test: ScCHD-1 Enzyme Inhibition Assay; format: functional; settings: 30 µM; note: in the data most compounds retested in dose-response had high values
Sequence of Chromo domain-containing protein 1 (Saccharomyces cerevisiae (strain ATCC 204508 / S288c) (Baker's yeast)) (P32657 whole entry, the tested form may be a part): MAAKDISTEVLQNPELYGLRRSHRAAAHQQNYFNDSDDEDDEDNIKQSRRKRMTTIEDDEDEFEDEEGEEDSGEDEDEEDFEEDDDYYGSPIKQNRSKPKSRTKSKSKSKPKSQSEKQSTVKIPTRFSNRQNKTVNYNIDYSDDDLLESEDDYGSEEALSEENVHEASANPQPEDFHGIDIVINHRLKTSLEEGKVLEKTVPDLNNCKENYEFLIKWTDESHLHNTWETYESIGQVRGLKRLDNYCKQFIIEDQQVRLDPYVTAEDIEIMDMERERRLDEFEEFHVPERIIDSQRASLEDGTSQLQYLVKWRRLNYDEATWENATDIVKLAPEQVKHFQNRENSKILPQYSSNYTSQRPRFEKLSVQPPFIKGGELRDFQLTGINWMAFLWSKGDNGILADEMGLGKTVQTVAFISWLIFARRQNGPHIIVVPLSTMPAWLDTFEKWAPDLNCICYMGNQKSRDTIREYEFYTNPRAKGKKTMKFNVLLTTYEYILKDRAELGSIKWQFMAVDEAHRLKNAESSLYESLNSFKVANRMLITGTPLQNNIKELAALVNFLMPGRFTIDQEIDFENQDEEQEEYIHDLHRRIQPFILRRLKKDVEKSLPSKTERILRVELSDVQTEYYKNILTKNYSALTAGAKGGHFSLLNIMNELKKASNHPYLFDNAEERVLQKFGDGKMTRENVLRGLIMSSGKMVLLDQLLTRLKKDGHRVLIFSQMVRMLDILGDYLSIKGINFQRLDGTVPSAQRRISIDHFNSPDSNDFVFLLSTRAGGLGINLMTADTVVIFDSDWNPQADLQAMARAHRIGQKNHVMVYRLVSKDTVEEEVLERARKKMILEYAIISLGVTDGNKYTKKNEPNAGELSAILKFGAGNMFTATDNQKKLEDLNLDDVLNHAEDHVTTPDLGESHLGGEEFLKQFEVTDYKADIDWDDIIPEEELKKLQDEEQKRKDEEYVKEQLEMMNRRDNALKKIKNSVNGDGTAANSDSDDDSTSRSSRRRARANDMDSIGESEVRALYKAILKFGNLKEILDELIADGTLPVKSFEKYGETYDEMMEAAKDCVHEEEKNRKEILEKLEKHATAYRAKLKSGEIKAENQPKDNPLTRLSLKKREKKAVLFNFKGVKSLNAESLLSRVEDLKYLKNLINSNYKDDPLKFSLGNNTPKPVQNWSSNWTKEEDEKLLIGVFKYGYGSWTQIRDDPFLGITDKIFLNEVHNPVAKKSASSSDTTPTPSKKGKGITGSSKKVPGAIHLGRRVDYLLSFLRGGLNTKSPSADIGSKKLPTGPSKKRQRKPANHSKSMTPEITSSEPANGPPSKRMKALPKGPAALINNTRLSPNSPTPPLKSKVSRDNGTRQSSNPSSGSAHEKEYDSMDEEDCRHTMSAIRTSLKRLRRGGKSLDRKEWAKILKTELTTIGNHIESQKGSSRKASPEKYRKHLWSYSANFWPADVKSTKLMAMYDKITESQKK

Sequence of Protein translocase subunit SecA (Escherichia coli (strain K12)) (P10408 whole entry): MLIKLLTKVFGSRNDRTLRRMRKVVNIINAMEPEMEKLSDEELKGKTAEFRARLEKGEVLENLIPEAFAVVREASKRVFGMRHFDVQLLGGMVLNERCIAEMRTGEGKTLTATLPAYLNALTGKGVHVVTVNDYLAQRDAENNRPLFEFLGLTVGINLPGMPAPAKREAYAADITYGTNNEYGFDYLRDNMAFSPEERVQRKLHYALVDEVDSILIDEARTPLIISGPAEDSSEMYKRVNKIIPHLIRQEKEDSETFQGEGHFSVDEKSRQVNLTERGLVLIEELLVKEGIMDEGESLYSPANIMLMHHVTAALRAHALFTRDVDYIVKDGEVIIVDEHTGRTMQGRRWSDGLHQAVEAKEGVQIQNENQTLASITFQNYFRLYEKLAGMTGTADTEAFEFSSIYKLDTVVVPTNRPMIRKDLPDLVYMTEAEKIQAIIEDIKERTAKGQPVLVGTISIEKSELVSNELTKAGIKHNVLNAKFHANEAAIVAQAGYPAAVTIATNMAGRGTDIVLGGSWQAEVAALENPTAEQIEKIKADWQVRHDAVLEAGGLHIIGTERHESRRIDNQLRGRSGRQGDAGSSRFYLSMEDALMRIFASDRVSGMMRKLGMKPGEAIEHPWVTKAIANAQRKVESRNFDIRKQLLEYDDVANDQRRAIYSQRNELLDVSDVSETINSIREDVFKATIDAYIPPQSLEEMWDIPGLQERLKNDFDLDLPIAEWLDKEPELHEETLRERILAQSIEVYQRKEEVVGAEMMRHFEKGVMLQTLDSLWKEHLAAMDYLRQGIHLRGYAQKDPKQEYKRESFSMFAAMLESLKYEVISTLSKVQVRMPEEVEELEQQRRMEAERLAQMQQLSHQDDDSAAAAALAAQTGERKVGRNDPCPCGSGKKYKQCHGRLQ
Sequence of Sialic acid-binding Ig-like lectin 9 (Homo sapiens) (Q9Y336 whole entry): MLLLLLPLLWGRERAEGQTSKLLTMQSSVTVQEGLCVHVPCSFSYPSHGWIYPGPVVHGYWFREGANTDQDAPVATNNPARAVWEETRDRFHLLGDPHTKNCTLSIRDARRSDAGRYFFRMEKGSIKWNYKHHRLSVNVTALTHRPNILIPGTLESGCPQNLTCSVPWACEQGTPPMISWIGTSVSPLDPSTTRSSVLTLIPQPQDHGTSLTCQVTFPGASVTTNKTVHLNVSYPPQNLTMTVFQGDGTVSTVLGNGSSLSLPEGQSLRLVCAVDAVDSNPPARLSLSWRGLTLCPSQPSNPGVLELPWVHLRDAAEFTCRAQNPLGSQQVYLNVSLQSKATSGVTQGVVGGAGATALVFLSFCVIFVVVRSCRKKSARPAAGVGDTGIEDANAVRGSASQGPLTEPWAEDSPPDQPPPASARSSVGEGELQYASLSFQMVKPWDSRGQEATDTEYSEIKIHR

Structure (SMILES) | Percent Effect [1] [%] | Percent Effect [2] [%] | Percent Effect [3] [%] | Percent Effect [4] [%] | Percent Effect (Trypanosoma cruzi) [%] | Percent Effect [5] [%] | Percent Effect [6] [%] | Percent Effect (Homo sapiens) [%] | Percent Effect [7] [%] | Percent Effect [8] [%] | Percent Effect [9] [%]
c1cnn(-c2ccc(CN3CCOC(Cn4cncn4)C3)cc2)c1 (stereo not given) | -2.23 | 12.7 | 0.7 | 6.36 | 2.74 | 1.52 | -2.21 | -11.6 | 7.39 | 13.9 | -8.36
CCc1cnc(N2CCC(=O)N(CC3CC3)C(C(C)C)C2)nc1 (stereo not given) | 3.49 | 13.5 | -2.35 | 11.8 | -0.965 | 4.29 | 8.62 | 29.3 | 3.7 | 12.2 | -1.36
O=C(CCC1CC1)N1C[C@@H](CN2CCCC2)[C@@H](CO)C1 | -2.75 | 0 | 2.73 | 1.73 | -2.46 | -8.28 | 3.49 | 4.43 | 2.15 | 6.17 | -2.02
Cc1nc(C)n(C2CCCN(C(=O)c3ccc(NC4CC4)nc3)C2)n1 (stereo not given) | -2.93 | -5.41 | 2.71 | 10.3 | 2.14 | -4.25 | -3.77 | 8.24 | 1.98 | 6.1 | 4.04
COc1cccc(N2CCN(Cc3ncc[nH]3)CC2=O)c1 | -0.114 | 6.94 | -20.4 | -7.16 | -1.85 | -0.442 | 12.3 | -17.7 | -2.1 | 10.3 | -4.76
CNC(=O)Nc1cc(-c2ccc(Br)cc2)nn1CCO | -6.67 | 10.5 | 0.242 | 1.93 | 5.94 | -16.6 | 3.16 | -5.7 | 4.25 | 2.6 | -2.66
Cc1nc(C2CCCN2C(=O)c2ccccc2)ncc1C(N)=O (stereo not given) | -3.32 | 10.7 | 3.14 | 7.6 | 1.97 | -3.96 | 3.79 | 22.3 | 5.32 | 14.1 | -6.6
Cc1cc(-c2cnc(NCc3cccnc3)nc2C(C)(C)C)on1 | -1.82 | 0 | 24.3 | 4.38 | -3.74 | -0.699 | 8.37 | 43.3 | 6.38 | 6.41 | -0.51
CC(C)c1nnc2n1CCN(C(=O)CN1CCc3sccc3C1)C2 | -3.25 | 5.26 | -8.35 | -4 | 7.71 | 4.6 | -2.34 | 0.728 | 3.43 | 7.32 | -5.85
O=C(Cc1ccsc1)N1CCn2cc(CN3CCCC3)nc2C1 | -1.1 | 8.22 | -4.43 | 11.5 | 8.33 | -9.98 | 20.1 | -16 | 14.6 | 23.5 | -4.19
Cc1nc(C)n(CC2CCCN(Cc3cccc(C#N)c3)C2)n1 (stereo not given) | -3.63 | -18.9 | -7.23 | 5.42 | -1.23 | -7.62 | 5.59 | 3.79 | 6.4 | 13.6 | -5.48
c1ccc2sc(CN3CCOC(Cn4cccn4)C3)nc2c1 (stereo not given) | -6.08 | 5.41 | -3.49 | 1.12 | -4.06 | -2 | 0 | 24.4 | -0.493 | -8.64 | -0.731
COCCC1COC2(CCN(C(=O)c3ccco3)CC2)C1 (stereo not given) | -2.43 | 13.3 | 5.93 | 0.194 | -0.787 | 3.5 | 0.264 | 0.48 | 8.51 | 16.7 | -2.69
Cc1ccccc1C1(C(=O)NCCN2CCCC2)CCOCC1 | -0.0334 | 10.8 | -6.54 | -0.683 | -0.283 | -8.42 | 16.2 | 20.7 | 9.36 | 18.5 | -8.78
Cc1cc(C(=O)N2C[C@@H]3COC[C@]3(c3nnc(C4CC4)o3)C2)on1 | -4.61 | 13.3 | -3.2 | -0.841 | 1.16 | -46.4 | 7.52 | -5.46 | -5.21 | 5 | -9
O=C(c1cccnc1N1CCOCC1)N1CCCC(n2ccnc2)C1 (stereo not given) | -1.05 | 18.4 | 3.79 | 3.27 | -3.76 | -1.53 | 9.36 | 0.0212 | 4.41 | 17.1 | -9.1
Cc1cccc(-c2nc(C)nn2CC(=O)N(C)C2CC2)c1 | -4.92 | 15.6 | 4.09 | 7.36 | 3.18 | -3.2 | 3.55 | 5.06 | 6.8 | 21.9 | -3.56
Cc1nn(C)c(N(C)C)c1CNCc1ccccc1Cn1cncn1 | -6.25 | 6.33 | -0.0601 | 1.64 | -1.33 | 0.215 | 6.52 | 3.54 | 3.12 | -5.06 | -11.2
CCS(=O)(=O)N1CCOC2(CCCN(c3ccc(C)nn3)C2)C1 (stereo not given) | -0.413 | 2.67 | 3.56 | 2.28 | -1.35 | -48.9 | 6.67 | -5.88 | -1.04 | -2.5 | 0.0361
Cc1cn2c(n1)CCC(NC(=O)c1ccc(CS(C)(=O)=O)o1)C2 (stereo not given) | -2.09 | 7.89 | 0.931 | 9.84 | 4.13 | 0.766 | 9.52 | 3.27 | 3.43 | 9.76 | -9.57
